From PubChem BioAssay (NCI) come the findings set out here.

Compounds without any hit were thinned out: in the full panel of roughly 79,000, 15% have a hit. Active and inactive are the calls of the source. Rule as the data show it: active = growth inhibition above about 70%; inactive = the rest. Where a SMILES comes first, the peptide text is derived from it. [ ]: non-standard residue; d: D form. The star is where a group is joined. ξ: configuration not given here. Cbz = O=C(OCc1ccccc1)*; Nva = CCC[CH](N)C(=O)O; ξM = CSCCC(N)C(=O)O

The experiment is described as follows: NCI Yeast Anticancer Drug Screen. Data for the mlh1 rad18 strain (AID 175). Particulars: S. cerevisiae mlh1 rad18 strain growth inhibition; at 50.0 µM; active compounds read high. The procedure: Growth inhibition of yeast strains with defined genetic alterations is measured as a screen for potential anti-cancer activity. Selected strains with alterations in DNA damage repair or cell cycle control were exposed to compounds and growth inhibition was measured relative to vehicle treated controls. The strain used in this assay is mlh1 rad18
As to `CCCC(NC(=O)OCc1ccccc1)C(=O)NC(CO)C(=O)O` (stereo not given) (Cbz-[Nva]-Ser-OH; configuration not given here), the growth inhibition is 8.05% (inactive).

With `O=S(=O)(CS(=O)(=O)c1ccc(Br)cc1)c1ccc(Br)cc1`, the growth inhibition was 12% (inactive).

With `C(/C=N/NC1=NCCCN1)=N\NC1=NCCCN1`, the growth inhibition is -14.2% (inactive).

`CSCCC(NC(=O)CNC(=O)CNC(=O)OCc1ccccc1)C(=O)O` (stereo not drawn) (Cbz-Gly-Gly-[ξM]-OH): the growth inhibition is 96.7% (active).

Consider `COc1ccc(-c2c3c(n(C4OC(COC(C)=O)C(OC(C)=O)C(OC(C)=O)C4OC(C)=O)c(=S)c2C#N)CCC3)cc1` (stereo not given), for which the growth inhibition was 20.9% (inactive).

In the case of `CN(C(=O)c1ccccc1)C1CCCC(=O)CC1` (stereo not given), the growth inhibition is -65% (inactive).

Take `COc1cc(O)c2c(c1)C(=O)C1=C(C2=O)C(O)C[C@@](C)(O)C1` (stereo not given in full): the growth inhibition is 90% (active).

Turning to `O=c1c2ccccc2nnn1O`, the growth inhibition is 6.45% (inactive).

With `Cc1c(NC(=O)Nc2c(Cl)cccc2Cl)c(=O)n(-c2ccccc2)n1C`, the growth inhibition was -39.9% (inactive).

As to `COC(=O)c1cc(C(=O)O)c(=O)n2ccccc12`, the growth inhibition was 41.5% (inactive).

Consider `NC(CCCOS(=O)(=O)O)Cc1ccc2ccccc2c1` (stereo not given), for which the growth inhibition was 8.9% (inactive).

For the compound `CCN(CC(=O)NC(=O)c1ccccc1)c1ccccc1`, the growth inhibition was -12.7% (inactive).

Consider `CC1COC(c2ccc(Cl)cc2Cl)O1` (stereo not given), for which the growth inhibition is -0.65% (inactive).

On to `C[CH2][Ge]([CH2]C)([CH2]C)[O]C(=O)CCC(=O)[O][Ge]([CH2]C)([CH2]C)[CH2]C`, for which the growth inhibition is 14.7% (inactive).

On to `NC(=O)c1cn2ccccc2c1[N+](=O)[O-]`, for which the growth inhibition is 5.2% (inactive).

Regarding `O=C(O)CCBr`, the growth inhibition was 43.8% (inactive).

For `O=C(Nc1c(Oc2ccc(Cl)c(Cl)c2)ccc(Cl)c1S(=O)(=O)O)Nc1c(Oc2ccc(Cl)c(Cl)c2)ccc(Cl)c1S(=O)(=O)O`, the growth inhibition was 22.2% (inactive).

Take `CCCCCCCCCCCCCCCCc1ccc(CCCC(=O)O)cc1`: the growth inhibition was 12.5% (inactive).

With `O=C1NC(=O)c2ccccc2/C1=C/c1ccc2c(c1)OCO2`, the growth inhibition was -26.6% (inactive).

With `COc1cc([N+](=O)[O-])ccc1C(=O)NC(CCC(=O)O)C(=O)O` (stereo not given), the growth inhibition is -22.1% (inactive).

In the case of `Cc1ccc(S(=O)(=O)Nc2cc3c(cc2NC(=O)C(F)(F)F)-c2ccccc2C3)cc1`, the growth inhibition is 46% (inactive).

`Cc1c(C(=O)Nc2ccc(Cl)cc2)nc(N)nc1-c1cccc(Cl)c1`: the growth inhibition was -8.7% (inactive).

In the case of `CN(C)/N=N/c1nc2c(c(=O)n(C)c(=O)n2C)n1CC(O)CO` (stereo not given), the growth inhibition is 27.1% (inactive).

For `CC(=O)C1CCC2C3CC=C4CC(O)C=CC4(C)C3CCC12C` (stereo not given), the growth inhibition was 17.9% (inactive).

On to `OCC1OC(n2c(SCc3ccccc3)nc3ccccc32)C(O)C1O` (stereo not given), for which the growth inhibition was 0.1% (inactive).

On to `NC1=NC(c2ccc(Cl)cc2)N(c2ccc(S(N)(=O)=O)cc2)C(N)=N1` (stereo not given), for which the growth inhibition was 21.6% (inactive).

For the compound `CCOC(=O)C1=C(C)N(Cc2ccccc2)C2(O)C1=CC(=O)C(Cl)=C2Cl` (stereo not given), the growth inhibition is 42.4% (inactive).

Regarding `COC1/C=C\OC2(C)Oc3c(C)c(O)c4c(O)c(c5[nH]cnc5c4c3C2=O)NC(=O)/C(C)=C\C=C\C(C)C(O)C(C)C(O)C(C)C(OC(C)=O)C1C` (stereo not given), the growth inhibition was 21.4% (inactive).

For the compound `O=C1NC(=O)N(C(F)(F)F)C(F)(F)N1C(F)(F)F`, the growth inhibition is 23.1% (inactive).

`OCCN(CCO)c1ccc2c(C(F)(F)F)cc(C(F)(F)F)nc2n1`: the growth inhibition was 16.1% (inactive).

For `O=C1CNC(=O)N1c1ccccc1`, the growth inhibition is 3.8% (inactive).

On to `O=C(Oc1ccccc1)c1ccc(C(=O)Oc2ccccc2)cc1`, for which the growth inhibition is 11.6% (inactive).

As for `CC(=O)CC(OC(C)=O)C1=CCC2C(CC1C)OC(=O)C2C` (stereo not given), the growth inhibition is -56.6% (inactive).

As for `O=C(NCC1CC1)NC(=O)c1ccccc1F`, the growth inhibition is -16.9% (inactive).

In the case of `CCCCCCc1c(C)nc(N)[nH]c1=O`, the growth inhibition was -1.05% (inactive).

With `C=CCO[Si](C=C)(OCC=C)OCC=C`, the growth inhibition is -3.95% (inactive).

As to `c1ccc(C2(c3ccccc3)SC2(c2ccccc2)c2ccccc2)cc1`, the growth inhibition is -6.65% (inactive).

`O=C(O)c1ccc(OCC(=O)c2ccccc2)cc1`: the growth inhibition was 8.25% (inactive).

For `O=C(CBr)c1c2c(cc3c1CCCC3)CCCC2`, the growth inhibition is -16.6% (inactive).

`Cc1n(C)c(=O)c2ccccc2[n+]1C`: the growth inhibition was 6.4% (inactive).
